This note sets out measurements from PubChem BioAssay (NCATS).

A short description of assay [1]: qHTS to identify inhibitors of the type 1 interferon - major histocompatibility complex class I in skeletal muscle: primary screen against the NCATS Mechanism Interrogation Plate v5.0 (MIPE) Libary (AID 1347411).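 Further: plate controls were vehicle for no effect and reference inhibitor for full effect; nearly all actives have a fitted effect of over 65% in size.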 The method, boiled down:
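IFN-beta-driven (4 ng/ml) HLA-B-HiBit expression in CRISPR-tagged C25cl48 myoblasts; compounds 11-pt, 1:3, max 46 uM, 24 hr exposure; lytic NanoLuc complementation luminescence.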

Assay [2] is described as follows: Primary qHTS for inhibitors of nuclear receptor binding SET domain protein 2 (NSD2) in an isogenic RCH-ACV NSD2 p.E1099K mutant (9B) (AID 1645876; further: nearly all actives have a fitted effect of over 70% in size; further: potency means the concentration at half of the fitted maximal effect). (In qHTS, concentration-response curves come from the screen itself.)
Assay [3] can be described thus: Primary qHTS for inhibitors of nuclear receptor binding SET domain protein 2 (NSD2) in an RCH-ACV wild type WT cells (2C) (AID 1645877). Further: nearly all actives have a fitted effect of over 70% in size. Further: potency means the concentration at half of the fitted maximal effect.
Assay [4] deals with Glutathione peroxidase 1 (Homo sapiens) (UniProt P07203). In words: Primary qHTS Assay for Inhibitors of Recombinant Selenoprotein Glutathione Peroxidase 1 (GPX1) (AID 1845191). Further: nearly all actives have a fitted effect of over 65% in size. Further: potency means the concentration at half of the fitted maximal effect. The method, boiled down: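 GR-coupled readout: NADPH consumption tracked by fluorescence, ex 340/em 450 nm, at t=0 and after 15 min at RT. Final mix 10 nM GPX1, 1 mM GSH, 0.5 mM CHP, 0.5 mM NADPH, 100 nM GR, 0.01% BSA, following 30 min enzyme–compound preincubation.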

In assay [5] the target is Phospholipid hydroperoxide glutathione peroxidase GPX4 (Homo sapiens) (UniProt P36969). In words: Primary qHTS Assay for Inhibitors of Recombinant Selenoprotein Glutathione Peroxidase 4 (GPX4) (AID 1845192). Further: nearly all actives have a fitted effect of over 65% in size. Further: potency means the concentration at half of the fitted maximal effect. On activity change, negative = inhibition: series mostly up to about 50 µM; on the % scale 0 is the no-effect control and ±100 the full control effect. The note with it: outcome: dose series up to 50 µM unless noted. An outline of the steps: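 Steps: GPX4 plus compound, 30 min RT; add GR/GSH/NADPH master mix; start with cumene hydroperoxide; read 340/450 nm fluorescence at 0 and 15 min. Finals were 200 nM GPX4, 1 mM GSH, 0.5 mM CHP, 0.5 mM NADPH, 100 nM GR.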

Assay [6] can be described thus: qHTS drug screen for cell cycle checkpoint inhibitors in PARPi-resistant BRCA-mutant ovarian cancer cell lines. (AID 1963452; calls by dose curve; further: potency means the concentration at half of the fitted maximal effect). The note with it: PEO1/OlaR viability, CellTiter-Glo luminescence, 96 h; for Z-AUC: stronger effect = lower value. An outline of the steps:
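PEO1, PEO4 and PEO1/OlaR ovarian cancer cells, 600 per well, exposed 96 h at 37C to a dilution series. Viability read by CellTiter-Glo luminescence, normalized to DMSO and empty wells; activity summarized as Z-AUC.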

Setting [7] is: measured here: PEO1 parental Z-AUC.

Values joined by “and” are separate entries in the source; they are usually repeats but may differ in a detail not shown here. Equal entries are not always repeated. Records with an inconclusive call do not appear. Active and inactive are the calls of the source. Unless noted, the call rests on the fitted dose curve; in most records, active means well fitted curve in the direction sought with a large enough effect; inconclusive means small, poorly fitted or top-dose-only effect, or another doubt; inactive means no such curve, though single readings can be large; an effect the other way counts as inactive or inconclusive.

Chain of Phospholipid hydroperoxide glutathione peroxidase GPX4 (Homo sapiens) (P36969 whole entry, looked up): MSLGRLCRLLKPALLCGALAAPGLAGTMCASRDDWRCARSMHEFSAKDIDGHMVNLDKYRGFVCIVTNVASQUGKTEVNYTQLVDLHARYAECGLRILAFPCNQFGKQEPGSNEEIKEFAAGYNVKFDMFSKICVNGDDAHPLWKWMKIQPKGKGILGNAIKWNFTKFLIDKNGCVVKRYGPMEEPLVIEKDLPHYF
Chain of Glutathione peroxidase 1 (Homo sapiens) (P07203 whole entry, looked up): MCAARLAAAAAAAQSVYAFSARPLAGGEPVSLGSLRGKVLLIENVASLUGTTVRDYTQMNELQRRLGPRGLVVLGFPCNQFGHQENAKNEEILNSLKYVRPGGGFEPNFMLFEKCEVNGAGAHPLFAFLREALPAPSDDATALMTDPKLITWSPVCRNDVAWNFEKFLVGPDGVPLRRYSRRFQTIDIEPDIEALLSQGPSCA

In the case of `Nc1nccc2c1ncn2[C@@H]1C=C(CO)[C@@H](O)[C@H]1O`, the Potency entry in assay [1], in assay [4] and in assay [5] was “inactive” in each case. Besides, the Potency in assay [2] is 209 nM (active); in assay [3], 148 nM (active). Moreover, the Z-AUC in assay [6] is -0.397 (inactive); in assay [6] (setting [7]), -0.938; in assay [6] (measured here: PEO4 Z-AUC), -1.07.
Take `C[C@H]1O[C@H](O[C@H]2[C@H](O)[C@@H](O)[C@@H](O[C@H]3[C@H](O)[C@@H](O)C(O)O[C@@H]3CO)O[C@@H]2CO)[C@H](O)[C@@H](O)[C@@H]1N[C@H]1C=C(CO)[C@@H](O)[C@H](O)[C@H]1O` (some centres undefined): the Potency result in assay [1], in assay [2], in assay [3], in assay [4] and in assay [5] was “inactive” in each case. For the same molecule, the results for the Z-AUC in assay [6], in assay [6] (setting [7]) and in assay [6] (measured here: PEO4 Z-AUC) were 0.621 (inactive), 1.06 and 0.614, respectively.
In the case of `C[C@]12CCC3=C4CCC(=O)C=C4CC[C@H]3[C@@H]1CC[C@@]2(O)CC#N`, the Potency result in assay [1], in assay [2], in assay [3], in assay [4] and in assay [5] was “inactive” each time. Besides, the Z-AUC was 1.33 (inactive) in assay [6], 1.75 in assay [6] (setting [7]) and 1.39 in assay [6] (measured here: PEO4 Z-AUC).
As to `Cn1cc(-c2nc(N[C@@H]3CCCC[C@@H]3N)c(F)c3c2C(=O)NC3)cn1`, in assay [1], the activity change, negative = inhibition was -16.3% [at 5.1 µM] (inactive). The Potency was 662 nM (active) in assay [2] and 590 nM (active) in assay [3]. The outcome is “inactive [at 4.49 µM]” in assay [4] and “inactive [at 4.52 µM]” in assay [5]. Further, the Z-AUC is 0.172 (inactive) in assay [6], 0.884 in assay [6] (setting [7]) and 0.422 in assay [6] (measured here: PEO4 Z-AUC).
With `Cc1c(F)cccc1NC(=O)Nc1ccc(Cl)c(S(=O)(=O)[C@H]2CCCNC2)c1O`, the Potency entry in assay [1], in assay [2], in assay [3], in assay [4] and in assay [5] was “inactive” in each case. The values for the Z-AUC in assay [6], in assay [6] (setting [7]) and in assay [6] (measured here: PEO4 Z-AUC) were 1.68 (inactive), 1.25 and 1.41, respectively.
Turning to `O=C1NC(=O)[C@@H](c2cn3c4c(cccc24)CCC3)[C@@H]1c1c[nH]c2ccccc12`, the Potency entry in assay [1], in assay [4] and in assay [5] was “inactive” in each case. For the same molecule, the figures for the Potency in assay [2] and in assay [3] were 1320 nM (active) and 1050 nM (active), respectively. Besides, the Z-AUC in assay [6] was 0.925 (inactive); in assay [6] (setting [7]) it was 0.797; in assay [6] (measured here: PEO4 Z-AUC), 0.765.
With `COc1cc2c(cc1OC)CN(CCc1ccc(-n3nnc(-c4cc(OC)c(OC)cc4NC(=O)c4cc(=O)c5ccccc5o4)n3)cc1)CC2`, in assay [1], the activity change, negative = inhibition was -5.16% [at 0.314 µM] (inactive). The outcome is “inactive [at 0.588 µM]” in assay [2], “inactive [at 0.588 µM]” in assay [3], “inactive [at 0.4 µM]” in assay [4] and “inactive [at 0.409 µM]” in assay [5]. Further, the Z-AUC in assay [6] was 2.8 (inactive); in assay [6] (setting [7]) it was 2.17; in assay [6] (measured here: PEO4 Z-AUC), 2.67.
Regarding `CCC(=O)N1CCOc2c(cc(-c3cc(OC)cc(OC)c3)cc2C(=O)N[C@H]2CCCN(C)C2)C1`, the Potency result in assay [1], in assay [4] and in assay [5] was “inactive” throughout. For the same molecule, the Potency in assay [2] and in assay [3] was 4170 nM (active) each time. Moreover, the Z-AUC was 1.12 (inactive) in assay [6], 0.448 in assay [6] (setting [7]) and 0.4 in assay [6] (measured here: PEO4 Z-AUC).
In the case of `O=C(O)CC(C(=O)O)n1c(O)c(C2=c3cc(Br)ccc3=NC2=O)sc1=S` (centres undefined), the Potency entry in assay [1], in assay [2] and in assay [3] was “inactive” each time. For the same molecule, the results for the Potency in assay [4] and in assay [5] were 5150 nM (active) and 10100 nM (active), respectively. Moreover, the Z-AUC is 1.23 (inactive) in assay [6], 0.91 in assay [6] (setting [7]) and 1.08 in assay [6] (measured here: PEO4 Z-AUC).
`C=CCN1C[C@H](C(=O)N(CCCN(C)C)C(=O)NCC)CC2c3cccc4[nH]cc(c34)C[C@H]21` (some centres undefined): the Potency entry in assay [1], in assay [2], in assay [3], in assay [4] and in assay [5] was “inactive” throughout. The figures for the Z-AUC in assay [6], in assay [6] (setting [7]) and in assay [6] (measured here: PEO4 Z-AUC) were -0.809 (inactive), -0.35 and -0.259, respectively.
On to `Cc1nnn(C)c1-c1cnc2c3ccc(C(C)(C)O)cc3n([C@H](c3ccccc3)C3CCOCC3)c2c1`, for which the Potency result in assay [1] is “inactive”. In addition, the Potency in assay [2] is 7.4 nM (active); in assay [3] it was 9.3 nM (active); in assay [4], 18300 nM (active); in assay [5] it was 16100 nM (active); in assay [6], 549 nM (active). Further, the Z-AUC in assay [6] (setting [7]) is -1.84; in assay [6] (measured here: PEO4 Z-AUC), -2.14.
Consider `COc1cc2nccc(Oc3ccc(NC(=O)c4cn(C(C)C)c(=O)n(-c5ccc(F)cc5)c4=O)cc3F)c2cc1OC`, for which the Potency result in assay [1], in assay [2], in assay [3], in assay [4] and in assay [5] was “inactive” each time. The Z-AUC in assay [6] was -0.766 (inactive); in assay [6] (setting [7]), -0.766; in assay [6] (measured here: PEO4 Z-AUC), -0.777.
`COc1cc([C@@H]2c3cc4c(cc3[C@@H](O[C@@H]3O[C@@H]5CO[C@@H](c6cccs6)O[C@H]5[C@H](O)[C@H]3O)[C@H]3COC(=O)[C@H]23)OCO4)cc(OC)c1O`: the Potency result in assay [1], in assay [4] and in assay [5] was “inactive” each time. In addition, the Potency in assay [2] is 33.2 nM (active); in assay [3], 23.5 nM (active); in assay [6], 87.1 nM (active). Moreover, the Z-AUC is -1.88 in assay [6] (setting [7]) and -2.18 in assay [6] (measured here: PEO4 Z-AUC).
With `Nc1nc(OC(c2ccc(-c3cccc(F)c3)cc2)C(F)(F)F)cc(-c2ccc(C[C@@H](N)C(=O)O)cc2)n1` (some centres undefined), the Potency result in assay [1], in assay [4] and in assay [5] was “inactive” throughout. The Potency in assay [2] is 18600 nM (active); in assay [3] it was 20900 nM (active). For the same molecule, the Z-AUC is 1.03 (inactive) in assay [6], 1.4 in assay [6] (setting [7]) and 1.67 in assay [6] (measured here: PEO4 Z-AUC).
In the case of `COc1cccc(-c2c(C)n(Cc3c(F)cccc3C(F)(F)F)c(=O)n(C[C@H](NCCCC(=O)O)c3ccccc3)c2=O)c1F`, the Potency result in assay [1], in assay [2], in assay [3], in assay [4] and in assay [5] was “inactive” each time. The Z-AUC in assay [6] is 1.28 (inactive) and 1.27 (inactive); in assay [6] (setting [7]), 0.714 and 0.439; in assay [6] (measured here: PEO4 Z-AUC), 0.863 and 0.647.
For the molecule `C[C@@H]1C(=O)OC2[C@H](O)[C@]34[C@H]5C[C@@H](C(C)(C)C)[C@]36[C@@H](OC(=O)[C@@H]6O)O[C@@]4(C(=O)O5)[C@]21O` (some centres undefined), the Potency entry in assay [1], in assay [2], in assay [3], in assay [4] and in assay [5] was “inactive” in each case. The Z-AUC in assay [6] is 1.19 (inactive); in assay [6] (setting [7]) it was 0.871; in assay [6] (measured here: PEO4 Z-AUC) it was 0.917.
Take `COc1cc(C)[nH]c(=O)c1CN1CCc2c(Cl)cc([C@H](OC)C3COC3)c(Cl)c2C1=O`: the Potency result in assay [1], in assay [2], in assay [3], in assay [4] and in assay [5] was “inactive” each time. The values for the Z-AUC in assay [6], in assay [6] (setting [7]) and in assay [6] (measured here: PEO4 Z-AUC) were 1.05 (inactive), 0.817 and 0.549, respectively.
As for `COc1cc(C(=O)NC(N)=Nc2ccc(C)c(NC(=O)c3ccc(-c4ccccc4)cc3)c2)cc(OC)c1OC`, the Potency entry in assay [1], in assay [4] and in assay [5] was “inactive” in each case. For the same molecule, the Potency in assay [2] was 13200 nM (active); in assay [3], 11800 nM (active). Besides, the Z-AUC in assay [6] was 0.647 (inactive); in assay [6] (setting [7]), 0.261; in assay [6] (measured here: PEO4 Z-AUC), 0.136.
